Measured values published in publication PMC11062922 (Nature Chemical Biology, 2023).
Read-outs that look alike come from different tables or passages of the source.

Key:
Design in all cases: species or system human, MV4-11 + K-562 + COLO205 + SK-N-BE2 + OVCAR-8
ADRBK1 = conditions: read-out: apparent Kd, n = 1
AKT1 = conditions: read-out: apparent Kd; compound concentrations: 100 nM and 1000 nM (sheet 'Samples'), CATDS: 0.12373221048930499; n = 1
AKT2 = conditions: read-out: apparent Kd; compound concentrations: 100 nM and 1000 nM (sheet 'Samples'), CATDS: 0.121499008172246; n = 1
CDK6 = conditions: read-out: apparent Kd, n = 1
MAP2K1 = conditions: read-out: apparent Kd; compound concentrations: 100 nM and 1000 nM (sheet 'Samples'), CATDS: 0.131345384217323; n = 1
MAP2K2 = conditions: read-out: apparent Kd; compound concentrations: 100 nM and 1000 nM (sheet 'Samples'), CATDS: 0.121431246351448; n = 1
NNT = conditions: read-out: apparent Kd; compound concentrations: 100 nM and 1000 nM (sheet 'Samples'), CATDS: 0.14240170913061401; n = 1
NQO1 = conditions: read-out: apparent Kd; compound concentrations: 100 nM and 1000 nM (sheet 'Samples'), CATDS: 0.12637990091667001; n = 1
CLK3 = conditions: read-out: apparent Kd; compound concentrations: 100 nM and 1000 nM (sheet 'Samples'), CATDS: 0.62903265036008305; n = 1
COX5A = conditions: read-out: apparent Kd; compound concentrations:100 nM and 1000 nM (sheet 'Samples'); n = 1
EPHA7 = conditions: read-out: apparent Kd; compound concentrations:100 nM and 1000 nM (sheet 'Samples'); n = 1
PIK3CB = conditions: read-out: apparent Kd; compound concentrations:100 nM and 1000 nM (sheet 'Samples'); n = 1
ERBB3 = conditions: read-out: apparent Kd; compound concentrations:100 nM and 1000 nM (sheet 'Samples'); n = 1
RIOK2 = conditions: read-out: apparent Kd; compound concentrations:100 nM and 1000 nM (sheet 'Samples'); n = 1
AURKB = conditions: read-out: apparent Kd; compound concentrations: 100 nM and 1000 nM (sheet 'Samples'), CATDS: 4.53976270719329E-2; n = 1
CDC42BPA = conditions: read-out: apparent Kd; compound concentrations: 100 nM and 1000 nM (sheet 'Samples'), CATDS: 4.6703340399090902E-2; n = 1
CDC42BPB = conditions: read-out: apparent Kd; compound concentrations: 100 nM and 1000 nM (sheet 'Samples'), CATDS: 8.1718607262500007E-2; n = 1
CDC42BPG = conditions: read-out: apparent Kd; compound concentrations: 100 nM and 1000 nM (sheet 'Samples'), CATDS: 0.122976821527932; n = 1
MELK = conditions: read-out: apparent Kd; compound concentrations: 100 nM and 1000 nM (sheet 'Samples'), CATDS: 4.0337872556692203E-2; n = 1
PKN1 = conditions: read-out: apparent Kd; compound concentrations: 100 nM and 1000 nM (sheet 'Samples'), CATDS: 5.5828153237378199E-2; n = 1
PRKACA = conditions: read-out: apparent Kd; compound concentrations: 100 nM and 1000 nM (sheet 'Samples'), CATDS: 0.15364930572584601; n = 1
PRKACB = conditions: read-out: apparent Kd; compound concentrations: 100 nM and 1000 nM (sheet 'Samples'), CATDS: 8.6308392593060404E-2; n = 1
PRKG1 = conditions: read-out: apparent Kd; compound concentrations: 100 nM and 1000 nM (sheet 'Samples'), CATDS: 0.45709294819491503; n = 1
PRKX;PRKY = conditions: read-out: apparent Kd; compound concentrations: 100 nM and 1000 nM (sheet 'Samples'), CATDS: 6.11631694313804E-2; n = 1
ROCK1 = conditions: read-out: apparent Kd; compound concentrations: 100 nM and 1000 nM (sheet 'Samples'), CATDS: 0.130780563846252; n = 1
ROCK2 = conditions: read-out: apparent Kd; compound concentrations: 100 nM and 1000 nM (sheet 'Samples'), CATDS: 0.120469396164387; n = 1
RPS6KA5 = conditions: read-out: apparent Kd; compound concentrations: 100 nM and 1000 nM (sheet 'Samples'), CATDS: 4.3322192000587102E-2; n = 1
RPS6KB1 = conditions: read-out: apparent Kd; compound concentrations: 100 nM and 1000 nM (sheet 'Samples'), CATDS: 4.8981649950923703E-2; n = 1
[1] = compound concentrations: 100 nM and 1000 nM (sheet 'Samples'), CATDS: 1
[2] = compound concentrations:100 nM and 1000 nM (sheet 'Samples')

Cn1cc(C2=C(c3ccc4ccccc4c3)C(=O)NC2=O)c2ccccc21 [RO0317254-000]
potency estimated from few doses (ADRBK1; compound concentrations: 100 nM and 1000 nM (sheet 'Samples'), CATDS: 0.11613570195442): 2340 nM | potency estimated from few doses (AKT1): 2050 nM | potency estimated from few doses (AKT2): 2130 nM | potency estimated from few doses (CDK6; compound concentrations: 100 nM and 1000 nM (sheet 'Samples'), CATDS: 0.120580307710246): 2160 nM | potency estimated from few doses (MAP2K1): 1820 nM | potency estimated from few doses (MAP2K2): 2130 nM | potency estimated from few doses (NNT): 1570 nM | potency estimated from few doses (NQO1): 1960 nM

COc1cc(Nc2ncc3c(C)nc(-c4cccc(C(F)(F)F)c4)n3n2)cc(OC)c1OC [GW837331X]
potency estimated from few doses (ADRBK1; [1]): 2010 nM

COc1ccc2cc(-c3nc(-c4ccccc4C(C)C)[nH]c3-c3ccncc3)ccc2c1 [SB-660566]
potency estimated from few doses (ADRBK1; compound concentrations: 100 nM and 1000 nM (sheet 'Samples'), CATDS: 0.41489344635778702): 2070 nM | potency estimated from few doses (CLK3): 865 nM

O=c1cc(N2CCOCC2)nc2n(Cc3ccccc3F)ccn12 [GSK2297428A]
potency estimated from few doses (ADRBK1; [2]): 1690 nM | potency estimated from few doses (COX5A): 1300 nM | potency estimated from few doses (EPHA7): 1660 nM | potency estimated from few doses (PIK3CB): 385 nM

CCc1cc(Nc2nccc(-c3c(-c4ccc(OC)c(C(=O)Nc5c(F)cccc5F)c4)nc4ccccn34)n2)c(OC)cc1N1CCC(N2CCN(S(C)(=O)=O)CC2)CC1 [GSK1904529]
potency estimated from few doses (ADRBK1; [2]): 2030 nM | potency estimated from few doses (CDK6; [2]): 2370 nM | potency estimated from few doses (ERBB3): 1360 nM | potency estimated from few doses (RIOK2): 2220 nM

CCNCC(Cc1ccccc1)NC(=O)c1cc(Br)c(-c2ccnc3[nH]ccc23)s1.CCNCC(Cc1ccccc1)NC(=O)c1cc(Br)c(-c2ccnc3[nH]ccc23)s1.Cl.Cl (centres unmarked) [GSK1383280A]
potency estimated from few doses (ADRBK1; compound concentrations: 100 nM and 1000 nM (sheet 'Samples'), CATDS: 4.4620595418211097E-2): 971 nM | potency estimated from few doses (AURKB): 888 nM | potency estimated from few doses (CDC42BPA): 771 nM | potency estimated from few doses (CDC42BPB): 103 nM | potency estimated from few doses (CDC42BPG): 38.1 nM | potency estimated from few doses (MELK): 1780 nM | potency estimated from few doses (PKN1): 359 nM | potency estimated from few doses (PRKACA): 24.4 nM | potency estimated from few doses (PRKACB): 88.6 nM | potency estimated from few doses (PRKG1): 4.21 nM | potency estimated from few doses (PRKX;PRKY): 256 nM | potency estimated from few doses (ROCK1): 33.5 nM | potency estimated from few doses (ROCK2): 39.8 nM | potency estimated from few doses (RPS6KA5): 1140 nM | potency estimated from few doses (RPS6KB1): 617 nM

O=C(Nc1ccc2c(c1)OCO2)NC1CCN(c2ccnc(NCc3ccc(F)cc3)n2)CC1 [GSK1379859A]
potency estimated from few doses (ADRBK1; [1]): 2160 nM
